Source: PubChem BioAssay
Shown are actives, neighbours in structure and some others; about 19% of the full set was active somewhere.
TDP1 cell noCPT: qHTS for Inhibitors of human tyrosyl-DNA phosphodiesterase 1 (TDP1): qHTS in cells in absence of CPT | DT40 Tdp1-/- hTDP1 cells, no CPT, ATP luminescence, 48 h | 420,000 tested, 15% active | Potency, µM (doses to about 46.2 µM), for the others: at the highest dose activity change, negative = growth inhibition, actives largely listed as inhibitors; also: potency is read from the fitted curve at half-maximal effect; % is scaled to controls: 0 for no effect and ±100 for the full control effect; nearly all actives have a fitted effect of over 55% in size
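No-CPT arm: Tdp1-/-;hTDP1 DT40 cells (400/well) plus compounds, incubated ≥48 hr at 37 °C. Readout CellTiter-Glo luminescence.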
IL1B secr inh: inflammasome signaling inhibition, IL-1 beta readout | activity change, % at 57.5 µM | THP-1 LPS/ATP IL-1B secretion, AlphaLISA, 16 h; hits give low values | AID 743279 | 360,000 tested, 4.7% active; in the data active = activity change below about -50%; inconclusive = mostly about -30% to -49%; also: % is scaled to controls: 0 for no effect and ±100 for the full control effect
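THP-1 cells pretreated 1 hr with compounds (up to 57.5 uM final), then stimulated with LPS (250 ng/mL final) plus ATP (1.25 mM final); secreted IL-1B measured by AlphaLISA after 16 hr, decreased signal indicating inhibition.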
HepG2 tox: kills HepG2 cells in TGF-b inhibitor counter-screen; HepG2 CAGA-GFP viability, ATP luminescence, 18 h; Potency, µM (highest dose often 46.1 µM), inactives show top-dose activity change, negative = cytotoxicity, actives largely listed as cytotoxic; 410,000 tested, 0.76% active; also: potency is read from the fitted curve at half-maximal effect
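HepG2 CAGA-GFP cells (1000/well, DMEM with 1% FBS) received compound, then TGF-beta at 500 pg/mL final, and were incubated 18 hours at 37 degrees C. Viability was read by CellTiter-Glo luminescence. Media-only wells were set as complete cell-killing and DMSO as no toxicity.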
TDP1 cell CPT: DT40-hTDP1 cell growth loss with CPT; chicken DT40 Tdp1-/-;hTDP1 cells + 20 nM CPT, ATP luminescence, 48 h; Potency, µM (doses to about 46.2 µM), for inactives: at the top dose activity change, negative = growth inhibition, actives largely listed as inhibitors; 420,000 tested, 12% active; also: potency is read from the fitted curve at half-maximal effect; % is scaled to controls: 0 for no effect and ±100 for the full control effect; nearly all actives have a fitted effect of over 55% in size
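Chicken DT40 Tdp1-/- cells complemented with human TDP1, 400 cells/well, exposed to compounds plus 20 nM camptothecin for at least 48 h at 37 C; viability read as ATP content by CellTiter-Glo luminescence.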
TDP1 inh: inhibitors of human tyrosyl-DNA phosphodiesterase TDP1; Q9NUW8; recombinant TDP1, AlphaScreen DNA substrate cleavage; Potency, µM (titrated, usually from 130 µM), inactives show at the highest dose activity change, negative = inhibition, usual class: inhibitors; 350,000 tested, 0.28% active; AID 485290; also: potency is read from the fitted curve at half-maximal effect; % is scaled to controls: 0 for no effect and ±100 for the full control effect; nearly all actives have a fitted effect of over 40% in size
Target sequence (Q9NUW8 whole entry, looked up): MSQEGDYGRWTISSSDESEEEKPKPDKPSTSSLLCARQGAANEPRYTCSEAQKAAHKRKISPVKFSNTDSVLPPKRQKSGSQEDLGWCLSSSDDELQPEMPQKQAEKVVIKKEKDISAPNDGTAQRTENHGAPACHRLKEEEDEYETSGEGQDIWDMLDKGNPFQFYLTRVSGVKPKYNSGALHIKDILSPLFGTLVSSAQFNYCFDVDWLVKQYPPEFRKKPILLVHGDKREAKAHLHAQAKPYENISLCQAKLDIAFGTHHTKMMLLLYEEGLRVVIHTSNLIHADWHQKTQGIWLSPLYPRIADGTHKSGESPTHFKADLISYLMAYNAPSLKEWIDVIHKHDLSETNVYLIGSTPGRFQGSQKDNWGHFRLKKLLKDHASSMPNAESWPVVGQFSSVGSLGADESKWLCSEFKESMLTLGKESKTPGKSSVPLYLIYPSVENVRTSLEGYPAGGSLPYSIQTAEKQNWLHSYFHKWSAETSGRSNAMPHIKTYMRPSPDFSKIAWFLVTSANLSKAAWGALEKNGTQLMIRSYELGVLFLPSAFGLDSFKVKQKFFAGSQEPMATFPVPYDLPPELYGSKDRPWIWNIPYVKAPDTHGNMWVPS
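Recombinant human Tdp1 (E. coli-expressed, 1 nM final) preincubated with compounds 15 min at room temperature, then 5'-biotin/3'-phosphotyrosine-FITC DNA substrate (15 nM final) added for 5 min. AlphaScreen beads (10 ug/ml final) added 10 min; cleavage lowers signal.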
TGFb SMAD3 inh: inhibitors of TGF-b signaling; 410,000 tested, 1.2% active; AID 588855; Potency, µM (doses to about 46.1 µM), without a hit: top-dose activity, negative = inhibition, usual class: inhibitors; HepG2 CAGA-GFP TGF-b/SMAD3 reporter, GFP fluorescence, 18 h; TGF-beta stimulated, 500 pg/mL final; also: potency is read from the fitted curve at half-maximal effect; % is scaled to controls: 0 for no effect and ±100 for the full control effect; nearly all actives have a fitted effect of over 65% in size
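Smad-responsive CAGA-GFP expression was quantified in HEPG2 cells exposed to compounds and 500 pg/mL final TGF-beta for 18 h at 37 degrees C; unstimulated wells defined full inhibition.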
Active calls of the source: *; ? = inconclusive; nt = no result given; ! = repeats disagree; [ ] = dose if it differs, or a comment. Unless noted, calls follow the shape of the dose curve; as a rule, active = well fitted curve in the direction sought with a large enough effect; inconclusive = small, poorly fitted or top-dose-only effect, or another doubt; inactive = no such curve, though single readings can be large; an effect the other way counts as inactive or inconclusive.

SMILES | TDP1 cell noCPT | IL1B secr inh | HepG2 tox | TDP1 cell CPT | TDP1 inh | TGFb SMAD3 inh
CNC(C)C(O)c1ccc(O)cc1 (stereo not drawn) | 3% | nt | nt | 2% | nt | nt
CC(C)C[C@H]1CNC(=S)N1CC1CCN(CC2CCC(C(C)(C)C)CC2)CC1 (stereo partly drawn) | 16µM* | -22 | -22% | 16µM* | nt | -28%
C=CCN1C(=O)/C(=C/c2ccc(N3CCOCC3)o2)C(=O)NC1=S | -23% | 15 | 0% | -10% | -5% | 74%
CNC(=O)N(C)c1ccc(C(O)(C(=O)OC)C(F)(F)F)cc1 (stereo not drawn) | -7% | 25 | 2% | 11% | nt | 2%
Nc1nc(N)nc(NC2CC2)n1 | -8% | nt | nt | 17% | nt | nt
O=C1NC(=S)NC(=O)C1=Cc1cccn1-c1ccc(O)cc1 | 5.2µM* | -102* | -108% | 3.7µM* | -8% | ?
CC(C)CCC(=O)O[C@H]1CC[C@H]2[C@@H]3CCC4=CC(=O)CC[C@]4(C)[C@H]3CC[C@]12C | 0% | nt | nt | -6% | nt | nt
COC(=O)C1=C(c2ccccc2OCc2ccccc2)C[C@@H]2CC[C@H]1N2C(=O)NCCCOC(C)C | ? | 9 | 1% | 16µM* | -1% | 1%
Cc1cc(OC(=O)N(C)C)n(-c2ccccc2)n1 | -9% | 7 | 14% | 16% | 4% | 9%
CC(C)CCn1c(N)c(C(=O)OCC2CCCO2)c2nc3ccccc3nc21 (stereo not drawn) | ? | -21 | -24% | ? | 6% | ?
CC(=O)[C@H]1CC[C@H]2[C@@H]3CC[C@@H]4C[C@H](O)CC[C@]4(C)[C@H]3CC[C@]12C | -20% | nt | nt | -9% | nt | nt
CC(NCc1ccccc1Cl)C(O)c1ccccc1 (stereo not drawn) | -15% | -11 | -31% | -26% | 6% | 5%
O=C(O)c1cc[c]([Hg][Cl])cc1 | 0.92µM* | -101* | -93% | 0.65µM* | ? | ?
CCCCCCC(C)(C)c1ccc([C@@H]2C[C@H](O)CC[C@@H]2CCCO)c(O)c1 | 3µM* | nt | nt | 19µM* | 20%[56.1 µM] | nt
O=C(/C=C/c1ccc(Cl)cc1)N[C@@]12CCC(=O)[C@@H]3Oc4c(O)ccc5c4[C@@]31CCN(CC1CC1)C2C5 | 10µM* | nt | nt | 13µM* | 6% | nt
O=S(=O)(c1ccccc1C(F)(F)F)N1CCN(c2ncnc3sccc23)CC1 | 8.2µM* | -62* | -43% | 15µM* | 1% | 13µM*
CCOC(=O)[C@]12Cc3c(cc(OC)c(OC)c3OC)[C@H]1N(C)C(=O)c1cc(OC)ccc12 | 9.2µM* | -74* | nt | 10µM* | nt | nt
O=C1/C(=C\c2ccc([N+](=O)[O-])cc2)N2CCC1CC2 | ? | -64* | -15% | -14% | -6% | 2%
CC(=O)OC1CC[C@@]2(C)C3CC(=O)[C@]4(C)C(C(C)=O)=CCC4C3CC[C@H]2C1 (stereo partly drawn) | ? | nt | nt | -4% | 5% | nt
Cc1cc(Oc2ccc(C(F)(F)F)cc2[N+](=O)[O-])c2c3c(c(=O)oc2c1)CCCC3 | ? | 22 | -24% | -24% | -3% | 13%
Cc1ccc(C)c(-c2nnc(NC(=O)C3=COCCO3)o2)c1 | ? | -4 | -1% | -13% | nt | -6%
C=CCN1C(=O)/C(=C/c2cccs2)C(=O)NC1=S | 15µM* | -104* | -81% | 16µM* | 3% | ?
O=C(CN1CCN(c2ccccc2)CC1)Nc1ccccc1C(=O)NCCc1ccccc1 | ? | -24 | -2% | ? | nt | -4%
O=C1/C(=C\c2ccccc2)C[C@@]2(O)[C@H]3Cc4ccc(O)c5c4[C@@]2(CCN3CC2CC2)[C@H]1O5 | 2.1µM* | nt | nt | 2.1µM* | 11% | nt
Cc1cccc(N2CCN(C(=O)CCCCn3c(=O)[nH]c4ccsc4c3=O)CC2)c1C | 18µM* | nt | -19% | ? | 6% | ?
SMILES | TDP1 cell noCPT | IL1B secr inh | HepG2 tox | TDP1 cell CPT | TDP1 inh | TGFb SMAD3 inh
Cc1ccc(-n2nc3ccc(NC(=O)COc4ccccc4C)cc3n2)cc1 | ? | nt | -1% | ? | -2%[12.3 µM] | -6%
Cc1[nH]c2ccccc2c1CN1CCCCC1 | 3.7µM* | -11 | -14% | 1.6µM* | nt | -36%
CCCCc1ccc(NC(=O)c2cccn(Cc3ccc(Cl)cc3)c2=O)cc1 | -22% | nt | -6% | -22% | 1% | ?
O=C(CNC(=O)c1cccs1)NCC(=O)OCC(=O)c1ccc([N+](=O)[O-])cc1 | ? | 0 | 1% | 18µM* | -5% | 7%
Cc1cccc(C(=O)Nc2nnc(SCC(=O)NCc3ccco3)s2)c1 | 0% | -3 | -13% | -10% | nt | ?
CCOC(=O)CNC(=O)CNC(=O)C(Cc1ccc(N(CCCl)CCCl)cc1)NC(C)=O (stereo not drawn) | 1.6µM* | ? | 4% | 1.3µM* | 5% | 1%
O=C(O[C@H]1CN2CCC1CC2)N1CCc2ccccc2[C@@H]1c1ccccc1 | 21µM* | nt | nt | ? | nt | nt
CC[C@@]1([C@@H]2O[C@@H]([C@H]3O[C@@](O)(CO)[C@H](C)C[C@@H]3C)C[C@@H]2C)CC[C@H]([C@]2(C)CC[C@]3(C[C@H](O)[C@@H](C)[C@@H]([C@@H](C)[C@@H](OC)[C@H](C)C(=O)O)O3)O2)O1 (stereo in doubt) | 0.21µM* | nt | nt | 0.23µM* | nt | nt
CN1CCC(O)(c2ccccc2)C2CCCC21 (stereo not drawn) | -36% | 1 | -15% | -3% | -2% | 15%
O=C1NC(=O)N(c2ccccc2)C(=O)/C1=C/c1ccc(Sc2ccccc2)o1 | ? | -101* | -4% | ? | -12% | 23%
CCOC(=O)c1ccc(NC(=O)CSc2ccc(-c3cccnc3)nn2)cc1 | ? | -8 | -15% | ? | 5% | -10%
COc1ccc(OCC(=O)N2CCN(Cc3ccc(SC)cc3)CC2)cc1 | 23µM*! | -4 | 4% | ? | 3% | ?
COc1c(O)c2c(=O)cc(OC)c3c4c(OC)cc(=O)c5c(O)c(OC)c(C[C@@H](C)OC(=O)c6ccccc6)c(c(c1C[C@@H](C)OC(=O)Oc1ccc(O)cc1)c23)c54 | ? | nt | nt | ? | 18% | nt
NC(Cc1ccc(F)cc1)c1csc(Nc2cnccn2)n1 (stereo not drawn) | ? | ? | -34% | ? | nt | 2%
COC(=O)C12CC3=CC(CC3=O)Cc3ccccc3[C@@H]1CNC2=O (stereo partly drawn) | nt | nt | nt | nt | 4% | nt
COc1ccc(N2C(=O)NC(=O)/C(=C\c3cn(C)c4ccccc34)C2=O)cc1 | -26% | 25 | 1% | 1% | nt | 129%
